WT yeast gro inh – growth inhibition of WT yeast, mitochondrial fusion screen; mitochondrial fusion phenotypic screen, WT strain; inhibition, % at 10 µM; actives 2.1% (n = 190,000); AID 1362; in the data active = inhibition above about 58%; tested in S. cerevisiae
Arbovirus inh – antivirals against arbovirus infection | arbovirus infection cell-based antiviral screen | inhibition, % at 10 µM | actives 0.37% (n = 200,000); in the data active = inhibition above about 30%
CHOP inh – CHOP inhibition in unfolded protein response | AID 2732 | actives 3.8% (n = 220,000) | inhibition, % at 10 µM | CHO-K1 CHOP-promoter luciferase, tunicamycin-induced, 15-18 h;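 active = compounds that reduced the stress-induced luciferase reporter signal by more than about 70% of percent inhibition, limit read from the data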
L major viab – reduces viability of Leishmania major promastigotes; actives 9% (n = 200,000); inhibition, % at 10 µM; resazurin fluorescence viability; in the data active = inhibition above about 50%;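 note: promastigotes grown with compound for 44 hours at 28 °C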
L major 1uM – inhibitors of Leishmania major promastigote growth, repeat at 1 uM. shares compounds with L major viab. L. major promastigote growth, resazurin fluorescence, 48 h. inhibition, % at 1 µM. actives 13% (n = 1,100);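 active = inhibition above about 50% in both repeat tests, limit read from the data; inconclusive = one repeat under the set limit, the other over it; inactive = both repeats under the set limit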
Numbers stand for hits; n = inactive; u = inconclusive; x = no result given. Sampled rows, rich in hits. Any-hit rate of the full collection: about 12%.

SMILES | WT yeast gro inh | Arbovirus inh | CHOP inh | L major viab | L major 1uM
Cc1ncoc1C(=O)N1CCc2c([nH]c3ccccc23)C1c1ccccc1F (centres undefined) | n | n | n | n | x
Cn1c(-c2ccc(F)cc2)cnc1NCc1ccccc1 | n | n | n | n | x
CCOc1ccccc1N1CCN(Cc2cn[nH]c2-c2ccc(F)cc2)CC1 | x | x | n | x | x
Cc1ccc([N+](=O)[O-])cc1-c1ccc(/C=N/NC(=O)c2cc3c(ccc4ccccc43)o2)o1 | n | n | n | 100 | n
Cn1c(-c2ccc(C=O)s2)nc2c3ccccc3c3ccccc3c21 | n | n | n | 68 | n
O=C(O)[C@H](Cc1ccccc1)NC(=O)N1CCN(c2ccccc2)CC1 | x | x | n | x | x
CN(CCN1CCc2ccccc2C1)Cc1nc(Cc2ccccc2F)no1 | n | n | n | 85 | 72
CC(C)N=C(NS(=O)(=O)c1ccccc1)C(Cl)(Cl)Cl | n | n | n | 85 | u
Cc1ccc2c(c1)cc(CN(Cc1cccs1)C(=O)c1ccco1)c1nnnn12 | n | n | n | n | x
Cc1cc(C)cc(C(=O)N(NC(=O)Nc2ccc(Cl)cc2)C(C)(C)C)c1 | n | n | n | 98 | n
CN(C)c1ncc(S(=O)(=O)c2ccc(Cl)cc2)c(-c2ccccc2)n1 | n | n | n | n | x
CC(O)c1nc2ccccc2n1CCCOc1ccccc1 (centres undefined) | x | x | n | x | x
CN(Cc1ccccc1)C(=O)N1CCOCC1 | x | x | n | x | x
CCC(CC)C(=O)NCc1ccc(OC)cc1 | n | n | n | n | x
CCOC(=O)C(=Cc1cc(=O)c(OC)co1)C(=O)OCC | n | n | 109 | 100 | 101
CC(=O)Nc1ccc(Oc2cc(NC(C)=O)cc([N+](=O)[O-])c2)cc1 | n | n | n | n | x
Cc1ccc(NC(=O)CSc2ncc(-c3ccccc3)n2C(=O)c2ccccc2)cc1 | n | n | n | n | x
c1ccc(-c2nc3cc4ccccc4cc3[nH]2)nc1 | n | n | x | 100 | n
COc1ccc(OCC(=O)Nc2nc3ccccc3[nH]2)cc1 | n | n | n | n | x
O=C1C=C(N(CCO)Cc2ccccc2)c2ccccc2C1=O | n | n | 89 | 96 | n
CCOC(=O)c1c(O)cc(C)[nH]c1=O | x | x | n | x | x
Cc1ccc(-n2nc3ccc(N)cc3n2)cc1 | n | n | n | 84 | n
OC(COCC1COc2ccccc2O1)CN1CCc2ccccc2C1 (centres undefined) | n | n | n | 99 | n
CCOC(=O)C1=C(C)NC(=O)NC1c1ccc(Br)s1 (centres undefined) | n | n | n | 66 | n
O=c1c2ccc([N+](=O)[O-])cc2ncn1Cc1ccccc1C(F)(F)F | n | n | n | n | x
SMILES | WT yeast gro inh | Arbovirus inh | CHOP inh | L major viab | L major 1uM
NC(=O)CC(NC(=O)c1cccc(Br)c1)c1ccc(NCCN2CCOCC2)c([N+](=O)[O-])c1 (centres undefined) | x | x | n | x | x
CCn1c(C(=O)NCc2cccnc2)cc2sc(Cl)cc21 | n | n | n | 81 | n
Cc1ccc(-c2cc(C(F)F)nc(NCc3cccnc3)n2)cc1 | n | n | 76 | 57 | n
COc1cc(NC(=S)NC(=O)c2ccccc2F)ccc1NC(=O)c1cccs1 | n | n | n | n | x
NC(=O)c1cnn(-c2ccc3ccccc3c2)c1N | n | n | n | n | x
CCC(=O)N=c1sc2cc(F)cc(F)c2n1C | n | n | x | n | x
Cc1cccc2cc(-c3ccccc3)c(-c3ccccc3)c[n+]12 | 72 | n | n | 100 | n
COc1cccc(NC(=O)CSc2nc3ccccc3cc2Cc2ccccc2)c1 | n | n | n | n | x
O=C(/C=C/c1ccccc1)CC(O)(c1ccccc1)C(F)(F)F (centres undefined) | n | n | n | 100 | 76
Cc1ccc(CN2CCSc3ccc(C(=O)NCc4ccco4)cc32)cc1 | n | n | n | n | x
COc1ccc(C2C(=O)N(C3CCCCC3)CC(=O)N2Cc2ccc3c(c2)OCO3)cc1 (centres undefined) | n | n | n | 91 | n
Cc1ccc(NC(=O)COC(=O)c2ccn(C)n2)cc1 | n | n | n | n | x
O=C(NC1CCCC1)C(c1ccc(F)cc1)N(Cc1ccc(Cl)cc1)C(=O)CCl (centres undefined) | n | n | 106 | 99 | 51
CNC(=S)NCC(O)c1ccc([N+](=O)[O-])cc1 (centres undefined) | n | n | n | n | x

Bioassay records as filed in PubChem.
